# Experimental data reported in paper PMC7862700, “An all-to-all approach to the identification of sequence-specific readers for epigenetic DNA modifications on cytosine”.
# Columns and labels:
# Experiment in all cases: DAPPL (digital affinity profiling via proximity ligation, sequencing); 10 mM Tris-HCl pH 7.5, 50 mM NaCl, 1 mM DTT, 4% glycerol, room temperature, 30 min; GST-TFs on glutathione beads, 16-mer random dsDNA library, 0.1% formaldehyde crosslink after washing; high values mean tight binding
# FLI1 = molecular target: T1, FLI1 (Homo sapiens, UniProt Q01543 1-452); details: protein: recombinant; tags: N-terminal GST; dsDNA, one strand shown
# T1 sequence: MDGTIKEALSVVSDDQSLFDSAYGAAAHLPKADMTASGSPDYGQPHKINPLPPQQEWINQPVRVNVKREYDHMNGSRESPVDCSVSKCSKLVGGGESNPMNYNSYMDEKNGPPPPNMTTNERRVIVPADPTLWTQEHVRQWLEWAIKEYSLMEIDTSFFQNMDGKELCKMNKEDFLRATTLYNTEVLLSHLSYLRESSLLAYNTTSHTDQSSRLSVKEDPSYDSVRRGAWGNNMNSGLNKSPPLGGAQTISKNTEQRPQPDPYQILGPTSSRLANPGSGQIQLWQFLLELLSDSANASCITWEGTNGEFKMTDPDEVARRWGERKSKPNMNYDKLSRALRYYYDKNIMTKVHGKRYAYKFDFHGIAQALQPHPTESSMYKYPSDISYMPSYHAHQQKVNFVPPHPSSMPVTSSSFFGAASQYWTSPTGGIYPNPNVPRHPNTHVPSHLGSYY
# Procedure, shortened: (§1)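 Pools of DNA-barcoded human transcription factors, expressed in yeast as GST fusions on glutathione beads and combined with a tag-only sample, were incubated with 200 nmole of a 16-mer random double-stranded DNA library. Incubation took 30 min at room temperature in Tris/NaCl/DTT/glycerol buffer and was followed by washing, 0.1% formaldehyde crosslinking, proximity ligation (BsaI/T4 ligase, 1 h, 37 °C), PCR amplification and sequencing on an Illumina NextSeq500. Binding signal is the ratio of a hexamer's read frequency for a factor to its frequency for the tag-only sample.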
# ELK1 = molecular target: T2, ELK1 (Homo sapiens, UniProt P19419 1-428); details: protein: recombinant; tags: N-terminal GST; dsDNA, one strand shown
# T2 sequence: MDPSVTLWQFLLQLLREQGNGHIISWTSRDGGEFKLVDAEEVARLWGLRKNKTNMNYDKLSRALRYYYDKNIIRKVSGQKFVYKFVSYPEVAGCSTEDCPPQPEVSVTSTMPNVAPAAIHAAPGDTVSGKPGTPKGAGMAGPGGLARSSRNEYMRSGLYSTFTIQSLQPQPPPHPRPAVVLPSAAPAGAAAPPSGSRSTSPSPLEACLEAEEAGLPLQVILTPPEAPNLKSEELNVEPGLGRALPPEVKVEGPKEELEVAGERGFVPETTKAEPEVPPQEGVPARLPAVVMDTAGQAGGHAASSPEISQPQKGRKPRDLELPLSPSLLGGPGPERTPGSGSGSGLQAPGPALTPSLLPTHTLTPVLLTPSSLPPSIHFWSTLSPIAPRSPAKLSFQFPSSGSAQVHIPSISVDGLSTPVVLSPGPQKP
# Procedure, shortened: as §1
# GABPA = molecular target: T3, GABPA (Homo sapiens, UniProt Q06546 1-454); details: protein: recombinant; tags: N-terminal GST; dsDNA, one strand shown
# T3 sequence: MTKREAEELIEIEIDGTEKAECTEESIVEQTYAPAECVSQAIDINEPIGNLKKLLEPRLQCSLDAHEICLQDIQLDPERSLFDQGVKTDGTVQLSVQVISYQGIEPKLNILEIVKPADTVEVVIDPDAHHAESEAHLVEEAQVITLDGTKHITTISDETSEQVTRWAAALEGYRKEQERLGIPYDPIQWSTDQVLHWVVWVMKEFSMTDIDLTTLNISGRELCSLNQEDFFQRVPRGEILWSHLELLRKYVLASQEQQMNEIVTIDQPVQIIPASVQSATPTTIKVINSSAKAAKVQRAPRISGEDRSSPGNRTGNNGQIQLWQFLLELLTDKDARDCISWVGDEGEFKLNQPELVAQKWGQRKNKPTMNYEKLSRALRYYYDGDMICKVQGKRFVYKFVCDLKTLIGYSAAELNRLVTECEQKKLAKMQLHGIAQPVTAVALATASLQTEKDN
# Procedure, shortened: as §1
# ERG = molecular target: T4, ERG (Homo sapiens, UniProt P11308 1-479); details: protein: recombinant; tags: N-terminal GST; dsDNA, one strand shown
# T4 sequence: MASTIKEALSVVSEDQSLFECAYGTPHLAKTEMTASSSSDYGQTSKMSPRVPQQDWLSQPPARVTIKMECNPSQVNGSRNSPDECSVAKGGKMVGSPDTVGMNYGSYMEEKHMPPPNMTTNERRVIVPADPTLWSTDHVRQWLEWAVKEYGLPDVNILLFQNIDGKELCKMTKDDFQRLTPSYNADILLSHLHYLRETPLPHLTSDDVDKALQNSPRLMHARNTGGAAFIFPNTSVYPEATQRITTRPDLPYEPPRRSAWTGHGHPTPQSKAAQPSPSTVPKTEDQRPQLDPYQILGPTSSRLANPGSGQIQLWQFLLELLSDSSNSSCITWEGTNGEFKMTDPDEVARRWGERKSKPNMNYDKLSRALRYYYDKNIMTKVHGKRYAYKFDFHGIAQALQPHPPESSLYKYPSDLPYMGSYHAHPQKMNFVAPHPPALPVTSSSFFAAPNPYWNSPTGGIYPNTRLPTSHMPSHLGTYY
# Procedure, shortened: as §1
# ELF1 = ELF1 (Homo sapiens, UniProt P32519 1-619); details: protein: recombinant; tags: N-terminal GST; dsDNA, one strand shown
# Sequence of ELF1 (P32519 whole entry): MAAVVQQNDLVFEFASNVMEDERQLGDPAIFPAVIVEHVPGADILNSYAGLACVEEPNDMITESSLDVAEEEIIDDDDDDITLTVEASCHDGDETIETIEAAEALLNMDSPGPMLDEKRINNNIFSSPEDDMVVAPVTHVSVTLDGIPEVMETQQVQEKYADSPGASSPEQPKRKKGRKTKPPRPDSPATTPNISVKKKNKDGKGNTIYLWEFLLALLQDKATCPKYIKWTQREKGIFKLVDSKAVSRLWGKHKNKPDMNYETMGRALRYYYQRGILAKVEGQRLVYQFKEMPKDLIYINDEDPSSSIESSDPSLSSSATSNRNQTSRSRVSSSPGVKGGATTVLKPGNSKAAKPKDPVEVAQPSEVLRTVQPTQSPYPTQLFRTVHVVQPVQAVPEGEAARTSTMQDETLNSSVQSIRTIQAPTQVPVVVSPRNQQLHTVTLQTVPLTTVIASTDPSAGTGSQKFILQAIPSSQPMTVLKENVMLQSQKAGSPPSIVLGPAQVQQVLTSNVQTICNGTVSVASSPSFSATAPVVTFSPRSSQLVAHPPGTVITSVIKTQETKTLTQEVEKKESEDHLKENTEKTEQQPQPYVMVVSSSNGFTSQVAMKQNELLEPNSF
# Procedure, shortened: as §1
# EHF = molecular target: T5, EHF (Homo sapiens, UniProt Q9NZC4 1-300); details: protein: recombinant; tags: N-terminal GST; dsDNA, one strand shown
# T5 sequence: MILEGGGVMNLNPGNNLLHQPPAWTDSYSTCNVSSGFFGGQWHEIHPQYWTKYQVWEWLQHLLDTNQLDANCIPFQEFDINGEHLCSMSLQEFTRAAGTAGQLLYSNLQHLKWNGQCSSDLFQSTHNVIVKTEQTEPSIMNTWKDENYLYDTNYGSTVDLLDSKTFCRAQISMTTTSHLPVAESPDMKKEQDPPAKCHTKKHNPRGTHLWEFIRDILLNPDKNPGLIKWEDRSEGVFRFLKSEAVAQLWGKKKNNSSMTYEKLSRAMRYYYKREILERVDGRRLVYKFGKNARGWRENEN
# Procedure, shortened: as §1
# SPI1 = SPI1 (Homo sapiens, UniProt P17947 1-270); details: protein: recombinant; tags: N-terminal GST; dsDNA, one strand shown
# Procedure, shortened: as §1
# SPIB = SPIB (Homo sapiens, UniProt Q01892 1-262); details: protein: recombinant; tags: N-terminal GST; dsDNA, one strand shown
# Sequence of SPIB (Q01892 whole entry): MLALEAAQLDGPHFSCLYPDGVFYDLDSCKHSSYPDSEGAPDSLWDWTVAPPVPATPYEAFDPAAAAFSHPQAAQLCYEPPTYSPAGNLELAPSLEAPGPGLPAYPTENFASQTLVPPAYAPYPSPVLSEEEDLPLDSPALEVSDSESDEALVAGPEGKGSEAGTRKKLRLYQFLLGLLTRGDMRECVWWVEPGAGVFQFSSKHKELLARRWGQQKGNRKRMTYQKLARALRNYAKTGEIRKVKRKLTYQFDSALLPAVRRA
# Procedure, shortened: as §1
# ELK3 = molecular target: T6, ELK3 (Homo sapiens, UniProt P41970 1-407); details: protein: recombinant; tags: N-terminal GST; dsDNA, one strand shown
# T6 sequence: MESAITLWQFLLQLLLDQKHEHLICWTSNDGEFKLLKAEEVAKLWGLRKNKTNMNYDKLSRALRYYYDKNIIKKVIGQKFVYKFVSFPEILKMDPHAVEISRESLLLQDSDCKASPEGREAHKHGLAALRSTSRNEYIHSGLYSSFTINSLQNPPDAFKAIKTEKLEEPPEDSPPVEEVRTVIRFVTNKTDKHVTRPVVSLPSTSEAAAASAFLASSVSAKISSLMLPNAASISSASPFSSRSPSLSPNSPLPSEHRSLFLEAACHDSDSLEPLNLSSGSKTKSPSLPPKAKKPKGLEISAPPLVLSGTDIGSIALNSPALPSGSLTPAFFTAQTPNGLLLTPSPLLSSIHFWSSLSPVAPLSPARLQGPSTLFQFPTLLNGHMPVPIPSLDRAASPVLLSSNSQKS
# Procedure, shortened: as §1
# FEV = molecular target: T7, FEV (Homo sapiens, UniProt Q99581 1-238); details: protein: recombinant; tags: N-terminal GST; dsDNA, one strand shown
# T7 sequence: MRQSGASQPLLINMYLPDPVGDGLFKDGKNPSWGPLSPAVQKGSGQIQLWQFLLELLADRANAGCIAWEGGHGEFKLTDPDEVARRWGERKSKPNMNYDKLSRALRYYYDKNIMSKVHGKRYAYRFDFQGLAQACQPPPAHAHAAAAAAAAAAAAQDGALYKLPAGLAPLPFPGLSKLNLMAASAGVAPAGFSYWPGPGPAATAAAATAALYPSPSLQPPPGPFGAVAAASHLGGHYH
# Procedure, shortened: as §1
# ETV5 = ETV5 (Homo sapiens, UniProt P41161 1-510); details: protein: recombinant; tags: N-terminal GST; dsDNA, one strand shown
# Sequence of ETV5 (P41161 whole entry): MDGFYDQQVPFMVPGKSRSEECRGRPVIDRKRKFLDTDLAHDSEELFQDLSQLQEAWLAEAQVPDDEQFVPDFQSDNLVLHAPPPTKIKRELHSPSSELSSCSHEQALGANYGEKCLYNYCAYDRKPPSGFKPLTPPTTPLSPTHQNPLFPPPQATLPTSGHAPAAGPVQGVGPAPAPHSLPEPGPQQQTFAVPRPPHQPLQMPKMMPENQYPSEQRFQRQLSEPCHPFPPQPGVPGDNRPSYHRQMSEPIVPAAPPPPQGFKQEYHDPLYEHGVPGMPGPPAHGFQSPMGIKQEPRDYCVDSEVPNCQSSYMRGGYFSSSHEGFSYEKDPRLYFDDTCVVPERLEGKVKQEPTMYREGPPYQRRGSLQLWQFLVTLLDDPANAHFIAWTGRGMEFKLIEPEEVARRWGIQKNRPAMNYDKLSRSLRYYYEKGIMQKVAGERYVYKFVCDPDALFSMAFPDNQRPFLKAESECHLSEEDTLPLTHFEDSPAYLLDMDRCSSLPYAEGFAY
# Procedure, shortened: as §1
# HSF1 = HSF1 (Homo sapiens, UniProt Q00613 1-529); details: protein: recombinant; tags: N-terminal GST; chain copies: 3; dsDNA, one strand shown
# Sequence of HSF1 (Q00613 whole entry): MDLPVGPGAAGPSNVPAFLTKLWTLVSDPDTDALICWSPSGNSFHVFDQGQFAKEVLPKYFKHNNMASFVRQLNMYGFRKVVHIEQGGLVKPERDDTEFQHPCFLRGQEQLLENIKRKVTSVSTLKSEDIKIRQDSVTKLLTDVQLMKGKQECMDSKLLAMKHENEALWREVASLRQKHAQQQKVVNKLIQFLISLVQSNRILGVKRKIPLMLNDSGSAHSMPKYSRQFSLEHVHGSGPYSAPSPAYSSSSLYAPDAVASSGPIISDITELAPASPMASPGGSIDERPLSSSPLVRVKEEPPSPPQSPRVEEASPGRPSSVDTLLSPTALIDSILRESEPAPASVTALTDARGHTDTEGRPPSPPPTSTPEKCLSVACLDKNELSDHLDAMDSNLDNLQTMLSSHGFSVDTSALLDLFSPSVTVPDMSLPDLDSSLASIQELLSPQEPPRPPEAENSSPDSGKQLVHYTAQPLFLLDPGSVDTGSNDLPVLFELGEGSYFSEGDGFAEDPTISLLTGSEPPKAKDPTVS
# Procedure, shortened: as §1
# SPIC = molecular target: T8, SPIC (Homo sapiens, UniProt Q8N5J4 1-248); details: protein: recombinant; tags: N-terminal GST; dsDNA, one strand shown
# T8 sequence: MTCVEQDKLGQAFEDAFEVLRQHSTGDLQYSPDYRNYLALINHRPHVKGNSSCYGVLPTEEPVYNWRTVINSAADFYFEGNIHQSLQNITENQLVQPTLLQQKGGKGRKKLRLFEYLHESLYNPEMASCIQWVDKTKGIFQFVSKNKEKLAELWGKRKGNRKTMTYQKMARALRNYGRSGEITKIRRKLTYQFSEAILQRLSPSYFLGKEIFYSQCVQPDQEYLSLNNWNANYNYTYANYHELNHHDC
# Procedure, shortened: as §1
# ELF4 = ELF4 (Homo sapiens, UniProt Q99607 1-663); details: protein: recombinant; tags: N-terminal GST; dsDNA, one strand shown
# Sequence of ELF4 (Q99607 whole entry): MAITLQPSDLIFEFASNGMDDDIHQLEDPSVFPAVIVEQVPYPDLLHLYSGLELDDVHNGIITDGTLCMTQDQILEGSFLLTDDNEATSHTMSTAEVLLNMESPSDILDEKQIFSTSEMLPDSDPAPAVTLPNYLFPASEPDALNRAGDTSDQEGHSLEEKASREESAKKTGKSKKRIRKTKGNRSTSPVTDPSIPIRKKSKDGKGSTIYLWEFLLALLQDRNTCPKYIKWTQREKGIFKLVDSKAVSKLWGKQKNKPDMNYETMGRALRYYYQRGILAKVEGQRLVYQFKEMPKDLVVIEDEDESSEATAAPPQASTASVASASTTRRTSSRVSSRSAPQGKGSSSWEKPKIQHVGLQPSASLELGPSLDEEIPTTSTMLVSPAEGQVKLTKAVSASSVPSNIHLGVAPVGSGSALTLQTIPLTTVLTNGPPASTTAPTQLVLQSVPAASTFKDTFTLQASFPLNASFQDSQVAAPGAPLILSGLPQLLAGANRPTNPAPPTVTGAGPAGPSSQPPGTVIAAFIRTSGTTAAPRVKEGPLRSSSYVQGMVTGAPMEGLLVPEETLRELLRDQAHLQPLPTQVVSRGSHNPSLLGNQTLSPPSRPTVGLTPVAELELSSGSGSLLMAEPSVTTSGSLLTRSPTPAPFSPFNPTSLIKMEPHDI
# Procedure, shortened: as §1
# ELK4 = molecular target: T9, ELK4 (Homo sapiens, UniProt P28324-2 1-405); details: protein: recombinant; tags: N-terminal GST; dsDNA, one strand shown
# T9 sequence: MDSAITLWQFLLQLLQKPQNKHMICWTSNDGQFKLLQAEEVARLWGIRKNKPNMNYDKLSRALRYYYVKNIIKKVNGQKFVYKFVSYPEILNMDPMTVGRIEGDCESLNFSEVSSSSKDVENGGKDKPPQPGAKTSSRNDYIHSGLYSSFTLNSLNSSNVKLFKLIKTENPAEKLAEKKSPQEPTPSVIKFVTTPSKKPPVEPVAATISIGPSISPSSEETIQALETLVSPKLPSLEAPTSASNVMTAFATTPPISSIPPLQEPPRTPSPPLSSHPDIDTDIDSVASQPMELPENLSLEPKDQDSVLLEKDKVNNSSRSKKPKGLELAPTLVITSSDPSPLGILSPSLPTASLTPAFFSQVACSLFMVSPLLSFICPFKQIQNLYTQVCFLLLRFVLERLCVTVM
# Procedure, shortened: as §1
# ETV2 = molecular target: T10, ETV2 (Homo sapiens, UniProt O00321 1-342); details: protein: recombinant; tags: N-terminal GST; dsDNA, one strand shown
# T10 sequence: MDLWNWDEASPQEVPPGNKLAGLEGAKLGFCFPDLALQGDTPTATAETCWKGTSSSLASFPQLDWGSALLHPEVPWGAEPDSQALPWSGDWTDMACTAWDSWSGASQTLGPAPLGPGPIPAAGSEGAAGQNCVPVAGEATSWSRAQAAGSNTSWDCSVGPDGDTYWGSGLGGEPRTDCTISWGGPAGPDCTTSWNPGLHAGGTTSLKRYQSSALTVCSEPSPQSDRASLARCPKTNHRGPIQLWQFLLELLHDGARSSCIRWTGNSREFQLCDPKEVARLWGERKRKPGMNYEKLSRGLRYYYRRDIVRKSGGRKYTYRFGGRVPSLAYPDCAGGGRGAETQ
# Procedure, shortened: as §1
# ELF3 = molecular target: T11, ELF3 (Homo sapiens, UniProt P78545 1-371); details: protein: recombinant; tags: N-terminal GST; dsDNA, one strand shown
# T11 sequence: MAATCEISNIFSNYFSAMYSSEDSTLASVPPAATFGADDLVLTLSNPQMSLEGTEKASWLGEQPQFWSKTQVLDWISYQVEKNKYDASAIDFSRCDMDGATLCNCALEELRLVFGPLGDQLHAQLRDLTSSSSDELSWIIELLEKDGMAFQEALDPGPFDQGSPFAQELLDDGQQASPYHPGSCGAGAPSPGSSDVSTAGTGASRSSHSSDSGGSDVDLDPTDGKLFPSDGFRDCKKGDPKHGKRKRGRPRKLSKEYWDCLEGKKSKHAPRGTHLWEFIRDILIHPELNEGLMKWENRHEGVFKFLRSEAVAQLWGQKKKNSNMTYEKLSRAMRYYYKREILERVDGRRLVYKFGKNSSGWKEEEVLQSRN
# Procedure, shortened: as §1
# CRX = CRX (Homo sapiens, UniProt O43186 1-299); details: protein: recombinant; tags: N-terminal GST; dsDNA, one strand shown
# Sequence of CRX (O43186 whole entry): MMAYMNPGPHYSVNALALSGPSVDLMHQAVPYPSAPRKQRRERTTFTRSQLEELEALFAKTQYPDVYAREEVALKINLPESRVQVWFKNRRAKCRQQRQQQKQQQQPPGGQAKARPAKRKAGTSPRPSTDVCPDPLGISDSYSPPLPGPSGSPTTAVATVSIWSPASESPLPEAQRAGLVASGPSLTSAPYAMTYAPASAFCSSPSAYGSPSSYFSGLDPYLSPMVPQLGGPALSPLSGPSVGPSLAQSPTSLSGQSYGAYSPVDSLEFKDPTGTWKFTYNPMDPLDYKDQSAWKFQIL
# Procedure, shortened: as §1
# ETV1 = ETV1 (Homo sapiens, UniProt P50549 1-477); details: protein: recombinant; tags: N-terminal GST; dsDNA, one strand shown
# Sequence of ETV1 (P50549 whole entry): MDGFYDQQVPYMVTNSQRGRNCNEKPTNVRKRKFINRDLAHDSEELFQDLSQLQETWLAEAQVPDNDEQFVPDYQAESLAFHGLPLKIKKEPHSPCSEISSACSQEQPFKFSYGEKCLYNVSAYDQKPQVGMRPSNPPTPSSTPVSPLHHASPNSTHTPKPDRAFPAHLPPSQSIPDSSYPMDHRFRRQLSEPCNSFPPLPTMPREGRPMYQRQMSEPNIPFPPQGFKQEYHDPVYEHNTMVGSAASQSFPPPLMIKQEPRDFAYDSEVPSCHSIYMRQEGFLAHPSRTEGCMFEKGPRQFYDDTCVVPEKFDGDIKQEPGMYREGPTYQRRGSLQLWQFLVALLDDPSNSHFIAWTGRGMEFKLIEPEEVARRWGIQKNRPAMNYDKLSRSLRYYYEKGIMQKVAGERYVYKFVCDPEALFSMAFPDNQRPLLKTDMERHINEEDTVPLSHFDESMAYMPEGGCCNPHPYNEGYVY
# Procedure, shortened: as §1
sequence,measurement,setting,value
CTGATC,binding signal,FLI1,"1.16 fold enrichment (6-mer frequency, TF over GST control)"
same,binding signal,ELK1,"1.54 fold enrichment (6-mer frequency, TF over GST control)"
same,binding signal,GABPA,"1.4 fold enrichment (6-mer frequency, TF over GST control)"
same,binding signal,ERG,"1.42 fold enrichment (6-mer frequency, TF over GST control)"
same,binding signal,ELF1,"1.4 fold enrichment (6-mer frequency, TF over GST control)"
same,binding signal,EHF,"1.39 fold enrichment (6-mer frequency, TF over GST control)"
same,binding signal,SPI1,"1.27 fold enrichment (6-mer frequency, TF over GST control)"
same,binding signal,SPIB,"1.4 fold enrichment (6-mer frequency, TF over GST control)"
same,binding signal,ELK3,"1.4 fold enrichment (6-mer frequency, TF over GST control)"
same,binding signal,FEV,"1.31 fold enrichment (6-mer frequency, TF over GST control)"
same,binding signal,ETV5,"1.29 fold enrichment (6-mer frequency, TF over GST control)"
same,binding signal,HSF1,"1.53 fold enrichment (6-mer frequency, TF over GST control)"
same,binding signal,SPIC,"1.57 fold enrichment (6-mer frequency, TF over GST control)"
same,binding signal,ELF4,"1.41 fold enrichment (6-mer frequency, TF over GST control)"
same,binding signal,ELK4,"1.39 fold enrichment (6-mer frequency, TF over GST control)"
same,binding signal,ETV2,"1.13 fold enrichment (6-mer frequency, TF over GST control)"
same,binding signal,ELF3,"1.25 fold enrichment (6-mer frequency, TF over GST control)"
same,binding signal,CRX,"1.95 fold enrichment (6-mer frequency, TF over GST control)"
same,binding signal,ETV1,"1.43 fold enrichment (6-mer frequency, TF over GST control)"
